Compounds with a hit are over-represented: about 5% of the library has one in this group of screens.
USP7 inh = blocks human USP7 ubiquitin-rhodamine cleavage. 47,000 tested, 0.3% active. purified USP7, Ub-rhodamine cleavage fluorescence. Q93009. AID 1645854. inhibition, % at 20 µM
UCHL1 inh = inhibitors of human UCHL1 deubiquitinase; purified UCHL1, Ub-rhodamine cleavage fluorescence; 47,000 tested, 0.2% active; inhibition, % at 20 µM; P09936
USP10 block = human USP10 deubiquitinase inhibition; purified USP10, Ub-rhodamine fluorescence, 60 min; inhibition, % at 20 µM; 47,000 tested, 1.1% active
OTUD3 inh = blocks human OTUD3 ubiquitin-rhodamine cleavage; inhibition, % at 25 µM; Q5T2D3; 47,000 tested, 0.7% active; purified OTUD3, Ub-rhodamine fluorescence, 2 h
Target sequence (Q5T2D3 whole entry, looked up): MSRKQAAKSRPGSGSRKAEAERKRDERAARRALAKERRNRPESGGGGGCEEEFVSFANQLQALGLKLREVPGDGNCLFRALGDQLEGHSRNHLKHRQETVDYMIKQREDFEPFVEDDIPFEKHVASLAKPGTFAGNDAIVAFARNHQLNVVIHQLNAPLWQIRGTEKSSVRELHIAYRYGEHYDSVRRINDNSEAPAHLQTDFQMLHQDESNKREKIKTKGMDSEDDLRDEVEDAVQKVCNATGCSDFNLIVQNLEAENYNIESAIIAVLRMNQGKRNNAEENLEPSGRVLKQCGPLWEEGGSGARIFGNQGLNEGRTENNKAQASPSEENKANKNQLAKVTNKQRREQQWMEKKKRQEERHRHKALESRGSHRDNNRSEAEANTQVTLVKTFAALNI
USP8 inh = human USP8 deubiquitinase inhibition | 47,000 tested, 4.2% active | inhibition, % at 20 µM | AID 1645853 | purified USP8, Ub-rhodamine cleavage fluorescence, 30 min
* hit, by the source's call. Cut-off read from the data, not from the text of the source: active = inhibition above about 30%; inactive = the rest.

SMILES | USP7 inh | UCHL1 inh | USP10 block | OTUD3 inh | USP8 inh
Cc1cc(S(=O)(=O)[C@H]2CS(=O)(=O)C[C@@H]2NCCc2ccccc2)ccc1F | -2 | 1 | -2 | 15 | 10
Cc1ccc(-c2cn3cccnc3n2)cc1NC(=O)C(C)Oc1ccccc1 (stereo not drawn) | -2 | -5 | -1 | -4 | -10
COC(=O)c1cc2c(ccn2-c2ccc(F)cc2)n1C | -13 | 6 | 3 | -4 | 36*
CC(C)NC(=O)CN1CCCN(c2ncnc3cc(Cl)ccc23)CC1 | 1 | 0 | -2 | 5 | -126
O=C(CN1CCCC1c1ccc2c(c1)OCCCO2)NCCc1ccccc1 (stereo not drawn) | -20 | -3 | -7 | -24 | -6
O=C(CCc1ccccc1)Nc1cc(F)c2nc(N3CCOCC3)ccc2c1 | -5 | -2 | -2 | 8 | 46*
O=C(Nc1ccc2c(c1)OCO2)c1[nH]nc2c1CCc1ccccc1-2 | 0 | 9 | 11 | 22 | 85*
COc1ccc(N2CCN(C(=O)c3csc4c3CCC(C(C)(C)C)C4)CC2)cc1 (stereo not drawn) | 2 | 4 | -1 | 0 | 70*
O=C(NCc1ccc(F)cc1)c1ccc(N2CCCC2)nn1 | 2 | 0 | 1 | 7 | -1
Cc1ccc(Nc2nc3c(S(=O)(=O)c4ccccc4)nnn3c3ccccc23)c(C)c1 | 17 | -1 | 11 | -18 | 70*
Cc1ccc(-c2nn(-c3ccccc3)c3[nH]c(=O)c(CNCc4ccccc4)cc23)cc1 | -32 | -51 | -13 | -66 | 56*
Cc1cc(C)cc(NC(=O)Nc2ccccc2OCc2cc(=O)n3c(ncn3C(C)C)n2)c1 | 10 | -1 | 40* | -17 | 50*
COc1ccc(Nc2nc(NCc3ccccc3)c3nccnc3n2)cc1 | -10 | 3 | 3 | -14 | 3
CN1C(=O)COc2cc(-c3noc(C(=O)NCc4ccc(F)cc4)n3)ccc21 | 9 | 4 | 55* | 29 | 41*
Cn1ccc(-c2nc3ccccc3s2)n1 | 0 | 0 | 2 | 15 | 6
COc1cccc(C(=O)Nc2ccc(N3CCCCC3=O)c(C)c2)c1 | 4 | 0 | -1 | 6 | 1
Cc1cc(C)nc(-n2nc(C)cc2NC(=O)c2cccc(Cl)c2)n1 | 1 | -1 | 0 | 0 | -14
COc1ccc(NCc2nc3ccccc3n2Cc2ccccc2)cc1 | -25 | 3 | -3 | -4 | 90*
NC(=O)c1nc(-c2ccc(OCc3ccccc3)cc2)nc2c1[nH]c(=O)n2-c1ccccc1 | -26 | -40 | -5 | -135 | -288
Cc1cc(-c2cnc(NCc3ccc(F)cc3)nc2-c2ccco2)on1 | 1 | 0 | 12 | 8 | 35*
O=C(CCc1nc2sc3c(c2c(=O)[nH]1)CCCCC3)Nc1ccccc1 | -1 | -1 | -6 | -29 | 4
O=C(NCc1ccncc1)c1ccc(Cn2cnc3ccccc3c2=O)o1 | 0 | 0 | 1 | 0 | 6
CN(Cc1ccccc1)S(=O)(=O)c1ccc(C(=O)Nc2ccccc2)cc1 | 1 | 3 | 6 | 2 | 4
Cc1cccc(-n2ccnc(SCC(=O)Nc3ccc(Cl)cc3F)c2=O)c1 | 17 | 4 | 22 | 11 | 49*
O=C(Cn1c(-c2nc(-c3cccc(F)c3)no2)cccc1=O)NCc1ccco1 | 5 | 13 | 38* | 25 | 87*
SMILES | USP7 inh | UCHL1 inh | USP10 block | OTUD3 inh | USP8 inh
O=C(COC(=O)c1n[nH]c2ccccc12)Nc1ccc2c(c1)CCC2 | 12 | 1 | 11 | -2 | 30*
O=C(Cc1cc(-c2ccc(Cl)cc2)on1)NCCc1ccccc1 | 2 | -3 | -3 | -1 | 53*
COc1ccc(Cc2nnc(Nc3ccccc3)[nH]c2=O)cc1OC | 1 | -1 | 0 | 0 | 2
Cc1nc(N2CCCC2)ncc1-c1cc(=O)[nH]c(Nc2ccc(Cl)cc2Cl)n1 | 14 | 3 | 51* | 8 | 1
CC(C)Cc1ccc(-c2cc(-c3ccc(C(F)(F)F)cc3)c(C#N)c(=O)[nH]2)cc1 | 35* | -2 | 64* | 0 | 12
CC1C(=O)Nc2ccccc21 (stereo not drawn) | -1 | 0 | 0 | -1 | 5
Cc1cc(C)nc(-n2ncc(C#N)c2NC(=O)c2ccc(Br)cc2)n1 | -12 | -15 | -2 | -33 | 44*
COc1ccc(-c2cc3c(=O)n(CC(=O)Nc4ccc(Cl)cc4)ccn3n2)cc1 | 8 | -2 | 14 | 15 | 10
COc1cc(/C=C2\Oc3cc(OCC=C(C)C)ccc3C2=O)cc(OC)c1OC | -3 | -6 | -4 | -31 | -3
Cc1cc(CSc2ncccc2C(=O)Nc2ccnn2C(C)c2ccncc2)no1 (stereo not drawn) | -16 | -15 | -3 | -14 | -288
Cc1ccc2c(c1)c(=O)c(C(=O)c1ccccc1)cn2CC(=O)Nc1ccc2c(c1)OCO2 | 23 | -1 | 31* | 0 | 71*
COc1cc(Cl)c(C)cc1NC(=O)c1nc2nccc(C)n2n1 | 4 | -1 | -4 | 2 | -7
COc1ccc(NC(=O)CCc2nc3sc4c(c3c(=O)[nH]2)CCCCC4)cc1 | 0 | -6 | 10 | -40 | 32*
O=C(Nc1nnc2ccccn12)c1ccccc1Br | 3 | 0 | 0 | -7 | 10
Cc1cccc(C(=O)OCC(=O)Nc2ccc3[nH]c(=O)[nH]c3c2)c1 | 15 | 3 | 18 | 32* | 52*
COc1ccc(C2CSCCN2C(=O)c2ccc(F)cc2)cc1 (stereo not drawn) | 2 | 0 | -1 | 12 | 21
Cc1ccc(C(=O)Nc2c(-c3ccc4c(c3)OCO4)c(=O)c3ccccc3n2C)cc1 | -2 | 10 | 24 | 8 | 41*
Cc1nc(-c2cc(CC3CCN(S(C)(=O)=O)C3)ncn2)sc1C (stereo not drawn) | 4 | 3 | 0 | 18 | 2
Cc1noc(C)c1CNc1ccc(Cl)cc1 | -11 | 2 | 6 | 3 | 39*
C/C(Nc1ccc2oc(=O)ccc2c1)=C1/C(=O)CC2[C@H]1C2(C)C (stereo partly drawn) | -7 | -8 | -8 | -20 | 41*
O=S(=O)(c1ccccc1)c1cnc2ccccc2c1N1CCCCC1 | 2 | 6 | 6 | 12 | 3
O=C(O)c1c(CNCCc2c[nH]c3ccccc23)c2ccccc2n1Cc1ccccc1F | -71 | 2 | -3 | -11 | -9
COc1ccc(-c2ocnc2C(=O)NCc2ccc(F)cc2)cc1OC | 1 | 2 | -1 | 1 | 4
Cc1nc(C2CCCCN2)nc2c1CCCN2CCc1ccccn1 (stereo not drawn) | 6 | 0 | 0 | 4 | 14
COc1cc(OC)c(NC(C)C(=O)Nc2ccc3c(c2)OCO3)cc1Cl (stereo not drawn) | -1 | 3 | -4 | 4 | 37*

High-throughput results: PubChem, Buhrlage Lab, Dana-Farber Cancer Institute and Novartis Institutes for BioMedical Research (Cambridge, Mass)
